tim10-1 inh = inhibits growth of tim10-1 mutant yeast; inhibition, % at 20 µM; actives 2.2% (n = 330,000); S. cerevisiae tim10-1 ts strain growth, BacTiter-Glo, 24 h; AID 463190;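 active = inhibition of at least 40%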;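 also: mutant grown at 25 °C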
tim23-1 inh = inhibits growth of tim23-1 mutant yeast; inhibition, % at 20 µM; actives 1.3% (n = 330,000); S. cerevisiae tim23-1 growth, BacTiter-Glo luminescence, 24 h;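 active = growth inhibition of the mutant yeast at or above 50%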;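 also: temperature-sensitive mutant grown at 25 °C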
NLRP3 yeast inh = blocks the NALP3 inflammasome reconstituted in yeast | Yeast reconstituted NLRP3/ASC/caspase-1, beta-gal luminescence, 24 h | inhibition, % at 10 µM | actives 0.39% (n = 330,000);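 active = inhibition of 50% or more; inactive = inhibition below 50%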
NALP1 yeast inh = inhibitors of NALP1 inflammasome in yeast; AID 2071; actives 0.61% (n = 280,000); S. cerevisiae NALP1/ASC/caspase-1 growth, X-gal OD620, 72 h; inhibition, % at 10 µM; in the data active = inhibition mostly above about 24%, no sharp cut-off; inactive = mostly below about 32%
TIM10 inh = inhibits growth of TIM10 yeast strain. S. cerevisiae TIM10 strain growth, BacTiter-Glo luminescence, 24 h. inhibition, % at 10 µM. actives 1.4% (n = 330,000). AID 463195;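 active = inhibition of 40% or more at the single tested concentration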;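 also: wild-type TIM10 isogenic control strain grown at permissive 25 °C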
V-ATPase pHluor = alters yeast V-ATPase proton transport; S. cerevisiae, pHLuorin cytosolic pH fluorescence; response, % at 10 µM; actives 0.37% (n = 350,000); AID 504577; in the data active = response mostly above about 7.3%, no sharp cut-off; inactive = mostly below about 5.4%; also: actives read high
Numbers stand for hits. This is a sample that favours compounds with a hit; in the whole collection about 4.2% have one here.

Screening O=C(NNC(=O)C1CC2CCC1C2)c1sc2ccccc2c1Cl (configuration not stated) returned tim10-1 inh inactive, tim23-1 inh inactive, NLRP3 yeast inh inactive, NALP1 yeast inh inactive, TIM10 inh inactive and V-ATPase pHluor inactive.
Screening CC(NCc1ccc(F)cc1)C(=O)NC1CCCCC1 (configuration not stated) returned tim10-1 inh inactive, tim23-1 inh inactive, NLRP3 yeast inh inactive, NALP1 yeast inh 43.5, TIM10 inh inactive and V-ATPase pHluor inactive.
Screening CC(=O)N[C@H]1[C@H](OCc2ccccc2F)O[C@H](COC(C)=O)[C@@H](OC(C)=O)[C@@H]1OC(C)=O returned tim10-1 inh inactive, tim23-1 inh inactive, NLRP3 yeast inh inactive, TIM10 inh inactive and V-ATPase pHluor inactive.
`Nc1nc(-c2ccccn2)nc(N)c1Cc1ccc(Cl)cc1Cl` gave tim10-1 inh inactive, tim23-1 inh inactive, NLRP3 yeast inh inactive, NALP1 yeast inh inactive, TIM10 inh inactive and V-ATPase pHluor 11.
`O=C(NCc1ccccc1Cl)C1CCC(CNc2c(N3CCOCC3)c(=O)c2=O)CC1` (configuration not stated) gave tim10-1 inh inactive, tim23-1 inh inactive, NLRP3 yeast inh inactive, TIM10 inh inactive and V-ATPase pHluor inactive.
Screening O=c1c2ccccc2nc2n1C(CSc1ccc(Br)cc1)CN2 (configuration not stated) returned tim10-1 inh inactive, tim23-1 inh inactive, NLRP3 yeast inh inactive, NALP1 yeast inh 31, TIM10 inh inactive and V-ATPase pHluor inactive.
Cc1ccc(C(=O)N2CCN(Cc3ccc4c(c3)OCO4)CC2)o1 was read as tim10-1 inh inactive, tim23-1 inh inactive, NLRP3 yeast inh inactive, NALP1 yeast inh inactive, TIM10 inh inactive and V-ATPase pHluor inactive.
For CCCCCCCOC(=O)C[N+](C)(C)CCOC1CC2CCC1(C)C2(C)C (configuration not stated) the results were NALP1 yeast inh inactive and V-ATPase pHluor inactive.
CN1/C(=C\C=Nc2ccc3ccccc3c2)C(C)(C)c2ccccc21 was read as tim10-1 inh inactive, tim23-1 inh inactive, NLRP3 yeast inh inactive, NALP1 yeast inh 28.3, TIM10 inh inactive and V-ATPase pHluor inactive.
`CCCc1c(C(=O)OCC)[nH]c2c1C(=O)CCC2` gave tim10-1 inh inactive, tim23-1 inh inactive, NLRP3 yeast inh inactive, NALP1 yeast inh 43.2, TIM10 inh inactive and V-ATPase pHluor inactive.
For CC(C)Cc1nnc(NS(=O)(=O)Cc2ccccc2)s1 the results were tim10-1 inh inactive, tim23-1 inh inactive, NLRP3 yeast inh inactive, NALP1 yeast inh 43.6, TIM10 inh inactive and V-ATPase pHluor inactive.
`O=C(NC1CC1)c1cc2cc(Br)ccc2s1` gave tim10-1 inh inactive, tim23-1 inh inactive, NLRP3 yeast inh inactive, NALP1 yeast inh 30, TIM10 inh inactive and V-ATPase pHluor inactive.
`O=C(Nc1cccc2c1CCCC2)c1cc([N+](=O)[O-])ccc1Cl` gave tim10-1 inh inactive, tim23-1 inh inactive, NLRP3 yeast inh inactive, NALP1 yeast inh inactive, TIM10 inh inactive and V-ATPase pHluor 9.7.
O=C(OCc1ccc(F)cc1)c1ccc2c(c1)-c1ccccc1C2=O was read as tim10-1 inh inactive, tim23-1 inh inactive, NLRP3 yeast inh inactive, NALP1 yeast inh inactive, TIM10 inh inactive and V-ATPase pHluor inactive.
Cc1ccc(-n2c(=O)c(C#N)cc3c(=O)n4cccc(C)c4nc32)cc1 was read as tim10-1 inh inactive, tim23-1 inh inactive, NLRP3 yeast inh inactive, NALP1 yeast inh 37, TIM10 inh inactive and V-ATPase pHluor inactive.
Screening C#CC1CCCCC1NC(=O)Nc1cnccc1C(F)(F)F (configuration not stated) returned tim10-1 inh inactive, tim23-1 inh inactive, NLRP3 yeast inh inactive, NALP1 yeast inh inactive, TIM10 inh inactive and V-ATPase pHluor inactive.
Screening Cc1ccc(C2(C(F)(F)F)N=C3Sc4cc(C)ccc4N3C(=O)N2)cc1 (configuration not stated) returned tim10-1 inh inactive, tim23-1 inh inactive, NLRP3 yeast inh inactive, NALP1 yeast inh 36 and TIM10 inh inactive.
CCCCC(C(=O)OCC)C(N)Cc1ccc(F)cc1 (configuration not stated) was read as tim10-1 inh inactive, tim23-1 inh inactive, NLRP3 yeast inh inactive, NALP1 yeast inh inactive, TIM10 inh inactive and V-ATPase pHluor inactive.
For CS(=O)(=O)N(CC(=O)NCCSC1CCCCC1)c1ccc2c(c1)OCO2 the results were tim10-1 inh inactive, tim23-1 inh inactive, NLRP3 yeast inh inactive, NALP1 yeast inh inactive, TIM10 inh inactive and V-ATPase pHluor 24.
For Cc1ccc(NC2=C(NC(=O)c3ccccc3)C(=O)c3ccccc3C2=O)cc1Cl the results were tim10-1 inh inactive, tim23-1 inh inactive, NLRP3 yeast inh inactive, NALP1 yeast inh 65, TIM10 inh inactive and V-ATPase pHluor inactive.
`O=C1C2C3C=CC(C3)C2C(=O)N1/N=C/c1cn(Cc2ccccc2)c2ccccc12` (configuration not stated) gave tim10-1 inh inactive, tim23-1 inh inactive, NLRP3 yeast inh inactive, NALP1 yeast inh inactive, TIM10 inh inactive and V-ATPase pHluor 13.5.
`O=C(NCCN1CCCC1)C1CCC(=O)N(CCCN2CCOCC2)C1` (configuration not stated) gave tim10-1 inh inactive, tim23-1 inh inactive, NLRP3 yeast inh inactive, NALP1 yeast inh inactive, TIM10 inh inactive and V-ATPase pHluor inactive.
Cn1c(SCC(=O)OCc2ccccc2)nnc1-c1ccco1 was read as tim10-1 inh inactive, tim23-1 inh inactive, NLRP3 yeast inh inactive, NALP1 yeast inh 44.5, TIM10 inh inactive and V-ATPase pHluor inactive.
NC(=O)C1CCN(C(=O)C2CCC(=O)N(CC3CCCCC3)C2)CC1 (configuration not stated) was read as tim10-1 inh inactive, tim23-1 inh inactive, NLRP3 yeast inh inactive, NALP1 yeast inh inactive, TIM10 inh inactive and V-ATPase pHluor inactive.
`CCC(=O)Nc1ccc(C(=O)Cn2ncc(Cl)c(Cl)c2=O)cc1` gave tim10-1 inh inactive, tim23-1 inh inactive, NLRP3 yeast inh inactive, NALP1 yeast inh inactive, TIM10 inh inactive and V-ATPase pHluor 11.
Screening Nc1c(-c2ccc(Cl)cc2)cnn1-c1cccc(C(F)(F)F)c1 returned tim10-1 inh inactive, tim23-1 inh inactive, NLRP3 yeast inh inactive, NALP1 yeast inh inactive, TIM10 inh inactive and V-ATPase pHluor inactive.
For O=C(N/N=C/c1cc([N+](=O)[O-])ccc1Cl)c1cc(-c2ccccc2)nc2ccccc12 the results were tim10-1 inh inactive, tim23-1 inh inactive, NLRP3 yeast inh inactive, TIM10 inh inactive and V-ATPase pHluor inactive.
Screening CN(C)CCn1cnc2c(c1=N)C(c1ccccc1)c1ccc3ccccc3c1O2 (configuration not stated) returned tim10-1 inh inactive, tim23-1 inh inactive, NLRP3 yeast inh inactive, NALP1 yeast inh inactive, TIM10 inh inactive and V-ATPase pHluor inactive.
`N#C/C(=N\Nc1ccccc1)C(N)=S` gave tim10-1 inh inactive, tim23-1 inh inactive, NLRP3 yeast inh inactive, NALP1 yeast inh inactive, TIM10 inh inactive and V-ATPase pHluor inactive.
For Cn1ccnc1SCC(=O)Nc1nc2c(F)c(F)c(F)cc2s1 the results were tim10-1 inh inactive, tim23-1 inh inactive, NLRP3 yeast inh inactive, NALP1 yeast inh 36.3, TIM10 inh inactive and V-ATPase pHluor inactive.
Cc1cc(=O)[nH]c(SCC(=O)NCc2ccco2)n1 was read as tim10-1 inh inactive, tim23-1 inh inactive, NLRP3 yeast inh inactive, NALP1 yeast inh inactive, TIM10 inh inactive and V-ATPase pHluor inactive.

High-throughput results (PubChem BioAssay)
